Test results published in the supplement of paper PMC11001985.
A number with no mark means an inactive call.

Compound: C#CCNC(=O)CCSSCCC(=O)NCCc1ccc(C=O)c(C=O)c1
Assay: lysine labeling ratio R10:1 (500 µM / 50 µM probe), SILAC-ABPP in living cells; higher = lower intrinsic lysine reactivity toward the probe, active = 2 or less
Settings: HeLa; probe concentrations 500 vs 50 µM
Method in brief: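 For each lysine, R is the median over forward and reverse replicates of the filtered median MS1 peptide ratio of high probe to low probe. The probe, an alkyne-tagged, disulfide-linked lysine probe, was given at 500 µM or 50 µM to living SILAC light and heavy HeLa cells in PBS at room temperature, with label swaps. Values are capped at 20.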

Chain of UniProt Q15149 (Q15149 whole entry): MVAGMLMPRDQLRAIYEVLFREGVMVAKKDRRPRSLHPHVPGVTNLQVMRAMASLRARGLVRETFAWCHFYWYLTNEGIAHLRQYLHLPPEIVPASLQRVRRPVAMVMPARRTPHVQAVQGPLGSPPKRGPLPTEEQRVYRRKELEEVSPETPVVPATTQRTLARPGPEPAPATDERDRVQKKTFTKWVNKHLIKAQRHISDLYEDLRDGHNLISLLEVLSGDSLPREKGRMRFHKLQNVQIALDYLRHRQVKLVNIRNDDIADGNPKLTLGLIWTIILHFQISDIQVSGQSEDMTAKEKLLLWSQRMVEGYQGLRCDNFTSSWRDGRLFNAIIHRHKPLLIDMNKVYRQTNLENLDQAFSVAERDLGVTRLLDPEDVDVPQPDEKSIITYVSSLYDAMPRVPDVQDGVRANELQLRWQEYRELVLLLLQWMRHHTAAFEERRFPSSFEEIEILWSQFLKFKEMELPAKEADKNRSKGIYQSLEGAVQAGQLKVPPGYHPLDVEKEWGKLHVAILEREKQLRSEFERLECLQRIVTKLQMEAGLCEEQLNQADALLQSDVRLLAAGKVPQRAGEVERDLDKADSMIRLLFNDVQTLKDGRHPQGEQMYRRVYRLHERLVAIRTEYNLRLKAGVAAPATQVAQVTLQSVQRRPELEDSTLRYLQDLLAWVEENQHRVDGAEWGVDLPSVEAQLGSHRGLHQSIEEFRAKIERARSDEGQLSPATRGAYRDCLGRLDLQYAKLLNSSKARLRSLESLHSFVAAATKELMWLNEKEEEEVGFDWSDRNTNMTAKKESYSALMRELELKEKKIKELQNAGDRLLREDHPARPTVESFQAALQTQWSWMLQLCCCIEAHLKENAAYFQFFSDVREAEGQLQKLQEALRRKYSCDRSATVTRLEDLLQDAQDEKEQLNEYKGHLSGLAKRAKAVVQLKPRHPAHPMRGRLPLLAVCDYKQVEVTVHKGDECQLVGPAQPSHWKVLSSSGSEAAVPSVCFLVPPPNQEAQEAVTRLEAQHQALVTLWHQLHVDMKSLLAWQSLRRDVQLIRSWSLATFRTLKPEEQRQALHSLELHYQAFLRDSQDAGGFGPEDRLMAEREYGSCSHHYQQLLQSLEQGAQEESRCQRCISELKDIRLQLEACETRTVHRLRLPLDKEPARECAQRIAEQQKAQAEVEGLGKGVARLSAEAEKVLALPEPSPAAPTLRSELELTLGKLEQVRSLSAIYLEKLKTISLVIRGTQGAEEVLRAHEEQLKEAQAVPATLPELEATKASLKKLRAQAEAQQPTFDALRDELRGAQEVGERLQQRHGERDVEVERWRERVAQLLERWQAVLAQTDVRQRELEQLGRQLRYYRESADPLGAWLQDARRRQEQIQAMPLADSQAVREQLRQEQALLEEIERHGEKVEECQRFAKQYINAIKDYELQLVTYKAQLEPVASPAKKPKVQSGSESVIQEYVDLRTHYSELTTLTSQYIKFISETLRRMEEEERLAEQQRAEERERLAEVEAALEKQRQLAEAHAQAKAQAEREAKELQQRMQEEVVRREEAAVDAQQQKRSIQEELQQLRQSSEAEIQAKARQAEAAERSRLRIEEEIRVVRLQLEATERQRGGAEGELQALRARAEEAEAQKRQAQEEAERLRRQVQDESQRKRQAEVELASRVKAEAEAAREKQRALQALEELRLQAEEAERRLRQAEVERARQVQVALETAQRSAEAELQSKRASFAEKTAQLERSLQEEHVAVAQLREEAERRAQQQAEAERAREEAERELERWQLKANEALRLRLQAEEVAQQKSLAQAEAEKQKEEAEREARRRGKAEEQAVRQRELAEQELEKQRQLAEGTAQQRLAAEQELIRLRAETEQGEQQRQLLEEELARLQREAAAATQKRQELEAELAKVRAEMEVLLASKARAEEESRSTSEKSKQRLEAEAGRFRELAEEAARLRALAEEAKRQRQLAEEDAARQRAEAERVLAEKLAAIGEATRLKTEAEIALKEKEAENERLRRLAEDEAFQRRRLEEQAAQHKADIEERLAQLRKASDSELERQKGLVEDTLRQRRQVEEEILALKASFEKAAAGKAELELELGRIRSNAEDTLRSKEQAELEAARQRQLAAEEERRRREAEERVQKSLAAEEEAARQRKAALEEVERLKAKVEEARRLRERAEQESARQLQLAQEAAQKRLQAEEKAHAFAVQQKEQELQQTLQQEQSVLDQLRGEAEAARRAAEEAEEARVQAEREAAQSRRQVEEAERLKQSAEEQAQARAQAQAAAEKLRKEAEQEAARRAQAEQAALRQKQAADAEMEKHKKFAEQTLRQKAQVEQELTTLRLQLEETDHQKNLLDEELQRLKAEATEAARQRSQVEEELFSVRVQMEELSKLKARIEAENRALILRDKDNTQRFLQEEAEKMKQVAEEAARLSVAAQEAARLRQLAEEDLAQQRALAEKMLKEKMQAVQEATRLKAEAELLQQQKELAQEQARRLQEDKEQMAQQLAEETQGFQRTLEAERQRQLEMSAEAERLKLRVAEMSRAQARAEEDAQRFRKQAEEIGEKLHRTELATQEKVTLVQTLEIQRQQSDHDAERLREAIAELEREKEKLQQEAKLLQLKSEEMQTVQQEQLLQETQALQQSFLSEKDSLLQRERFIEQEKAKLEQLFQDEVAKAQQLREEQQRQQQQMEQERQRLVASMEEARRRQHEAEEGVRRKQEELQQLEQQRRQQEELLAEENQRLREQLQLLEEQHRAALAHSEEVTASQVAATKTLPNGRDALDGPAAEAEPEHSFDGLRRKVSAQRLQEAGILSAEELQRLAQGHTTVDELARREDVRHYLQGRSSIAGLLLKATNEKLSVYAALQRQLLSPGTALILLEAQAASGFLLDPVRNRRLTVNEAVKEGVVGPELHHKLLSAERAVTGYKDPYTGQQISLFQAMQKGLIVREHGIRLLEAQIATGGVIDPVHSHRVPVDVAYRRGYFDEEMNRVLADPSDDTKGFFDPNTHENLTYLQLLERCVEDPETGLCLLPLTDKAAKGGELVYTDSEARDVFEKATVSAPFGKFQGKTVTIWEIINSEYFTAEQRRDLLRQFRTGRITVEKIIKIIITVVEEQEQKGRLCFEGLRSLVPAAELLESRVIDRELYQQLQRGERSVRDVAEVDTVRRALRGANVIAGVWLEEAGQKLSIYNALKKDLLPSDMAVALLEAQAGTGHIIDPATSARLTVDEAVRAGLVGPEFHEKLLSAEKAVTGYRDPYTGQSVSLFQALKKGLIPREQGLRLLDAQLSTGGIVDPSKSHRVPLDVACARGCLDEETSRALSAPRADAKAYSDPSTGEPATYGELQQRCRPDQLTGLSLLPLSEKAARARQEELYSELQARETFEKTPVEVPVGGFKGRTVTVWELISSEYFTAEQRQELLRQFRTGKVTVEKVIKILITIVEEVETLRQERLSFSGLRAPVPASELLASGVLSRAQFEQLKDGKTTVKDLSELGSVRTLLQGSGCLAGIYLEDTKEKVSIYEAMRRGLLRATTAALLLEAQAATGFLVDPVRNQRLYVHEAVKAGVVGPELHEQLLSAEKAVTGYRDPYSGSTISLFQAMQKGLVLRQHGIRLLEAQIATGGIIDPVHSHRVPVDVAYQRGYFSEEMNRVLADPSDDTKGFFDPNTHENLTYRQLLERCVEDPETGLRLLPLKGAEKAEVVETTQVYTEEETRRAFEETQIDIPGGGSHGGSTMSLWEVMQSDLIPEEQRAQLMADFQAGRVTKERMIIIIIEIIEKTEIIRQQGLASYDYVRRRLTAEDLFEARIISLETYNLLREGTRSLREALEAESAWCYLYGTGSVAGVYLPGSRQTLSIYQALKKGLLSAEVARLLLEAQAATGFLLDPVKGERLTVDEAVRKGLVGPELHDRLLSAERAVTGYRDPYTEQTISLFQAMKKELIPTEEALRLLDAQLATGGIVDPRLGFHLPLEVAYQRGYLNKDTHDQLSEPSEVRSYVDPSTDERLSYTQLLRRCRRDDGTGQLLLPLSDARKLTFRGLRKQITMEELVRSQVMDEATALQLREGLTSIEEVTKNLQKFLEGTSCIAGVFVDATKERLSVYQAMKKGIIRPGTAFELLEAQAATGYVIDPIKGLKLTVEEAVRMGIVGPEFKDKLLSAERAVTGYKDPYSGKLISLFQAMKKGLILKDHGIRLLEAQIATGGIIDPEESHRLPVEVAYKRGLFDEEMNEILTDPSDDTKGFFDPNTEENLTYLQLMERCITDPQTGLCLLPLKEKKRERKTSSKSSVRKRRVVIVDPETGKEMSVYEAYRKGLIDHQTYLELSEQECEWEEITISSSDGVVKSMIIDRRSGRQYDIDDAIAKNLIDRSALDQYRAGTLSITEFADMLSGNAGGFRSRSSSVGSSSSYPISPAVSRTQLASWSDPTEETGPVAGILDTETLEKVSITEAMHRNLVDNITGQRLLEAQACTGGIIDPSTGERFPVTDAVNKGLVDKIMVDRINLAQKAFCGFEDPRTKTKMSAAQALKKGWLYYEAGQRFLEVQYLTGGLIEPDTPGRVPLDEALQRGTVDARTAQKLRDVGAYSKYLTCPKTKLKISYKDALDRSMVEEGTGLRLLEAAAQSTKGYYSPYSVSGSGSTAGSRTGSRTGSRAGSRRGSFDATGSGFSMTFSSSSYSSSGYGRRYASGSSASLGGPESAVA
Chain of UniProt P60660 (P60660 whole entry): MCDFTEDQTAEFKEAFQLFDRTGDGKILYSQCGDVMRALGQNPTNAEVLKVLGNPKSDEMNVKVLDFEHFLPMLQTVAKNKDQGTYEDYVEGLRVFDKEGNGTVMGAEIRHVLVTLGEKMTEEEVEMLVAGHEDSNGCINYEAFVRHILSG
Chain of UniProt Q08722 (Q08722 whole entry): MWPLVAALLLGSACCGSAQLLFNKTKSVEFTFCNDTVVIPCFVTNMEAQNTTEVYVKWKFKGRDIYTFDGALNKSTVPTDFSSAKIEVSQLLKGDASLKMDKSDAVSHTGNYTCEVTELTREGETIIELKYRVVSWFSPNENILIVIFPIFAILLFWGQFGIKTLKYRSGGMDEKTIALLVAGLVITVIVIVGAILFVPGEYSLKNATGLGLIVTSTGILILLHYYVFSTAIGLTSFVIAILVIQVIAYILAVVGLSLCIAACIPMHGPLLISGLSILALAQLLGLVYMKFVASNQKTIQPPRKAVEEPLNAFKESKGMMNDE

Row | Target | lysine labeling ratio R10:1
1 | FLNB (lysine site: K960) (UniProt O75369) | 1.54 (active)
2 | UniProt P62701 (lysine site: K233) | 4.48
3 | CNN2 (lysine site: K30) (UniProt Q99439) | 4.32
4 | UniProt P62244 (lysine site: K60) | 2.48
5 | FKBP4 (lysine site: K354) (UniProt Q02790) | 1.51 (active)
6 | PTPRM (lysine site: K375) (UniProt P28827) | 5.3
7 | EDIL3 (lysine site: K426) (UniProt O43854) | 2.91
8 | DISP1 (lysine site: K380) (UniProt Q96F81) | 2.05
9 | HSPA5 (lysine site: K521) (UniProt P11021) | 1.53 (active)
10 | MICA (lysine site: K94) (UniProt Q29983) | 2.63
11 | FAT4 (lysine site: K2566) (UniProt Q6V0I7) | 2.59
12 | CD47 (lysine site: K130) (UniProt Q08722) | 3.14
13 | AHCY (lysine site: K20) (UniProt P23526) | 1.54 (active)
14 | HSP90B1 (lysine site: K142) (UniProt P14625) | 2.93
15 | ITGA2 (lysine site: K1046) (UniProt P17301) | 6.48
16 | SPTAN1 (lysine site: K1288) (UniProt Q13813) | 1.21 (active)
17 | DSG2 (lysine site: K67) (UniProt Q14126) | 3.97
18 | F11R (lysine site: K78) (UniProt Q9Y624) | 3.33
19 | AGRN (lysine site: K1589) (UniProt O00468) | 5.07
20 | RARS (lysine site: K471) (UniProt P54136) | 2.85
21 | HNRNPU (lysine site: K186) (UniProt Q00839) | 4.06
22 | IGSF8 (lysine site: K143) (UniProt Q969P0) | 2.9
23 | UniProt P22413 (lysine site: K448) | 0.527 (active)
24 | UniProt Q15149 (lysine site: K4480) | 1.74 (active)
25 | RPL28 (lysine site: K19) (UniProt P46779) | 0.79 (active)
26 | PTGFRN (lysine site: K763) (UniProt Q9P2B2) | 4.93

Row | Target | lysine labeling ratio R10:1
27 | PPIA (lysine site: K155) (UniProt P62937) | 2.47
28 | UniProt Q15149 (lysine site: K3849) | 8.61
29 | UniProt P26639 (lysine site: K712) | 1.83 (active)
30 | L1CAM (lysine site: K381) (UniProt P32004) | 14
31 | SMOC1 (lysine site: K299) (UniProt Q9H4F8) | 4.95
32 | UniProt P02768 (lysine site: K438) | 10
33 | BASP1 (lysine site: K149) (UniProt P80723) | 3.54
34 | RPS19 (lysine site: K115) (UniProt P39019) | 1.86 (active)
35 | HNRNPU (lysine site: K352) (UniProt Q00839) | 2.95
36 | MYH9 (lysine site: K1638) (UniProt P35579) | 3.09
37 | UniProt P08727 (lysine site: K168) | 4.76
38 | ITGA6 (lysine site: K511) (UniProt P23229) | 14.7
39 | TLN1 (lysine site: K875) (UniProt Q9Y490) | 7.4
40 | AGRN (lysine site: K1708) (UniProt O00468) | 2.99
41 | NOTCH2 (lysine site: K1058) (UniProt Q04721) | 1.5 (active)
42 | UniProt Q96TA1 (lysine site: K479) | 2.71
43 | VIM (lysine site: K334) (UniProt P08670) | 5.58
44 | DSTN (lysine site: K19) (UniProt P60981) | 1.87 (active)
45 | NUMA1 (lysine site: K891) (UniProt Q14980) | 1.87 (active)
46 | UniProt P54851 (lysine site: K129) | 4.76
47 | CD58 (lysine site: K78) (UniProt P19256) | 8.22
48 | HNRNPL (lysine site: K302) (UniProt P14866) | 1.66 (active)
49 | UniProt P62829 (lysine site: K123) | 0.877 (active)
50 | DSG2 (lysine site: K362) (UniProt Q14126) | 1.02 (active)
51 | THBS1 (lysine site: K1103) (UniProt P07996) | 0.85 (active)
52 | RUVBL2 (lysine site: K279) (UniProt Q9Y230) | 2.65

Row | Target | lysine labeling ratio R10:1
53 | FSCN1 (lysine site: K220) (UniProt Q16658) | 4.2
54 | PVR (lysine site: K90) (UniProt P15151) | 3.33
55 | UniProt O95980 (lysine site: K684) | 1.24 (active)
56 | CCT6A (lysine site: K251) (UniProt P40227) | 1.04 (active)
57 | LAMC1 (lysine site: K1329) (UniProt P11047) | 1.2 (active)
58 | UniProt Q12884 (lysine site: K591) | 1.95 (active)
59 | UniProt Q15149 (lysine site: K3887) | 3.96
60 | ITGAV (lysine site: K889) (UniProt P06756) | 1.08 (active)
61 | UniProt P62249 (lysine site: K26) | 1.43 (active)
62 | IGF1R (lysine site: K502) (UniProt P08069) | 2.64
63 | CCT8 (lysine site: K440) (UniProt P50990) | 2.29
64 | C3 (lysine site: K1535) (UniProt P01024) | 5.81
65 | SDCBP (lysine site: K223) (UniProt O00560) | 2.46
66 | FLNA (lysine site: K523) (UniProt P21333) | 3.84
67 | FLNB (lysine site: K746) (UniProt O75369) | 3.48
68 | UniProt P59998 (lysine site: K44) | 7.73
69 | CAPZA1 (lysine site: K19) (UniProt P52907) | 2.43
70 | UniProt P62913 (lysine site: K67) | 3.62
71 | UniProt P60660 (lysine site: K98) | 3.79
72 | ACOT7 (lysine site: K198) (UniProt O00154) | 2.95
73 | ROBO1 (lysine site: K297) (UniProt Q9Y6N7) | 3.3
74 | LAMC1 (lysine site: K1041) (UniProt P11047) | 2.18
75 | ITGA1 (lysine site: K1046) (UniProt P56199) | 0.547 (active)
76 | CKAP4 (lysine site: K405) (UniProt Q07065) | 1.2 (active)
77 | ITGB1 (lysine site: K72) (UniProt P05556) | 1.91 (active)
78 | HSPA9 (lysine site: K345) (UniProt P38646) | 1.17 (active)

Row | Target | lysine labeling ratio R10:1
79 | ENAH (lysine site: K574) (UniProt Q8N8S7) | 5.16
80 | CXADR (lysine site: K88) (UniProt P78310) | 1.11 (active)
81 | IGF2R (lysine site: K1873) (UniProt P11717) | 0.826 (active)
82 | FLNB (lysine site: K1584) (UniProt O75369) | 3.06
83 | UniProt P60660 (lysine site: K81) | 3.44
84 | UniProt Q15149 (lysine site: K1923) | 1.36 (active)
85 | TFRC (lysine site: K673) (UniProt P02786) | 3
86 | TFRC (lysine site: K161) (UniProt P02786) | 6.73
87 | ATP2A2 (lysine site: K169) (UniProt P16615) | 7.34
88 | PPIB (lysine site: K98) (UniProt P23284) | 1.78 (active)
89 | DNAJA1 (lysine site: K144) (UniProt P31689) | 2.55
90 | ITGA2 (lysine site: K884) (UniProt P17301) | 1.93 (active)
91 | HSPA5 (lysine site: K164) (UniProt P11021) | 0.987 (active)
92 | UniProt P05787 (lysine site: K352) | 9.16
93 | CNP (lysine site: K197) (UniProt P09543) | 2.88
94 | HSPA9 (lysine site: K567) (UniProt P38646) | 2.96
95 | DSG2 (lysine site: K430) (UniProt Q14126) | 6.01
96 | IGF2R (lysine site: K1579) (UniProt P11717) | 0.605 (active)
97 | G6PD (lysine site: K432) (UniProt P11413) | 1.85 (active)
98 | GANAB (lysine site: K269) (UniProt Q14697) | 2.12
99 | UniProt Q9UHN6 (lysine site: K1278) | 1.31 (active)
100 | RAB2A (lysine site: K130) (UniProt P61019) | 1.45 (active)
101 | MYH9 (lysine site: K1387) (UniProt P35579) | 1.88 (active)
102 | ITGA6 (lysine site: K946) (UniProt P23229) | 2.37
